About 50,000 (12%) of roughly 420,000 compounds were called active. Another 26% or so got no clear call; they are omitted. Many of the other results were omitted from the sample, so actives are more common in it than they were. Unmarked numbers belong to inactive results. Calls come from the whole dose curve; as a rule, active = well fitted inhibition curve with a large enough effect; inconclusive = small, poorly fitted or top-dose-only effect; inactive = flat fitted curve, though single readings scatter.
assay: qHTS for Inhibitors of human tyrosyl-DNA phosphodiesterase 1 (TDP1): qHTS in cells in presence of CPT; settings: chicken DT40 Tdp1-/-;hTDP1 cells + 20 nM CPT, ATP luminescence, 48 h; series mostly up to 46.2 µM; activity change, negative = growth inhibition: at the top concentration; note: nearly all actives have a fitted effect of over 55% in size
Method in brief: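 Chicken DT40 Tdp1-/- cells complemented with human TDP1, 400 cells/well, exposed to compounds plus 20 nM camptothecin for at least 48 h at 37 C; viability read as ATP content by CellTiter-Glo luminescence.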
% is set by controls: 0 for no effect and ±100 for the full control effect; potency is the fitted concentration of half-maximal effect.

Point of comparison: `CCCCn1c(N)c(N(CC(C)C)C(=O)c2cccc(S(=O)(=O)N3CC(C)OC(C)C3)c2)c(=O)[nH]c1=O` (stereo not given), “activity change, negative = growth inhibition” value 19.3%. Against it:
- Cn1cccc1/C=N/NC(=O)c1ccc(OC(F)(F)C(F)F)cc1 — lower, -5.47%
- CCCC(=O)N1CCC1(C)C(=O)NS(=O)(=O)c1ccc(Cl)cc1 (stereo not given) — lower, -13%
- O=C(CCN1C(=O)c2ccccc2C1=O)NCCCn1ccnc1 — lower, 8.16%
- CC(=O)C(C)n1cnc2scc(-c3ccc(C)cc3)c2c1=O (stereo not given) — lower, -13.8%
- CN(C)S(=O)(=O)c1ccc(N2CCCC2)c(C(=O)Nc2cccc(F)c2)c1 — lower, 10.3%
- Cc1nccn1CCCNC(=O)CC1C(=O)NCCN1Cc1ccc(Cl)c(F)c1 (stereo not given) — lower, 9.86%
- O=C(CC1C(=O)NCCN1Cc1ccc(-c2ccccc2)cc1)NCC1CCOCC1 (stereo not given) — lower, 2.47%
- CCN(C(=O)COC(=O)c1ccccc1O)c1cccc2ccccc12 — lower, 0.154%
- CC(C)CCNC(=O)CC1C(=O)N(Cc2ccccc2)C(C)c2nc3ccccc3n21 (stereo not given) — lower, -13.9%
- Cc1onc(-c2ccccc2)c1C(=O)N=C(N)c1ccc(Cl)cc1 — lower, 0.615%
- Cc1ccc(C(=O)NCC(=O)OCc2nnc(-c3ccccc3)o2)cc1 — lower, 8.86%
- CCOC(=O)c1ccc(COC(=O)CCc2nc(-c3ccccc3)c(-c3ccccc3)o2)cc1 — lower, -16%
- O=C(OCc1nnc(-c2ccccc2)o1)c1ccc2c(c1)C(=O)N(CCc1ccccc1)C2=O — lower, -12.9%
- Cc1ccc(NC(=O)CCC(=O)N/N=C/c2ccco2)c(C)c1 — lower, 18.1%
- Nc1nc(O)c(CC(=O)O)s1 — lower, -1.16%
- O=C(NCCNc1ccccc1[N+](=O)[O-])c1ccccc1F — lower, -2.38%
- Cn1nnnc1SCC(=O)Nc1cccc(S(=O)(=O)N2CCCCC2)c1 — lower, 0.445%
- CCOC(=O)C1=C(NC(=S)NC(=O)c2ccccc2)c2ccccc2CC1(C)C — lower, -8.29%
- O=C(CSc1nc(O)c(Cc2ccccc2)c(=O)[nH]1)Nc1nc2c(s1)CCCC2 — lower, -15.5%
- Cc1ccc2c(c1)C1CN(C)CCC1N2C(=O)c1ccccc1NS(=O)(=O)c1ccc(F)cc1C (stereo not given) — lower, -11.4%
- O=C1O/C(=C\c2ccc(O)cc2)C(O)=C1c1ccc(O)cc1 — lower, -3.86%
- COc1cc(C2C3=C(CCCC3=O)OC3=C2C(=O)CCC3)ccc1OCC(=O)Nc1ccccc1 — lower, -1.46%
- O=C1c2ccccc2S(=O)(=O)N1Cc1c(F)cccc1Cl — lower, -12.9%
- O=c1c(=O)n(Cc2c(F)cccc2Cl)ccn1Cc1ccccc1 — lower, -23.7%
- NC(=O)COc1ccc2c3c(c(=O)oc2c1)CCCCC3 — lower, -25.1%
- O=C(COc1ccc2ccc(=O)oc2c1)NCC(O)c1ccccc1 (stereo not given) — lower, 9.18%
- Cc1cc(CNC(=O)C2CCC(=O)N(CCc3ccc(Cl)cc3)C2)no1 (stereo not given) — lower, -10%
- Nc1nnc(SCn2nnc3ccccc3c2=O)s1 — lower, 3.45%
- O=c1c2ccccc2nnn1CSc1nnnn1-c1ccccc1 — lower, -19.1%
- O=S(=O)(Nc1ccc(Cl)cn1)c1cnc(Cl)c(Br)c1 — lower, -18.1%
- CN1CCN(C(=O)c2ccc(-c3ccc(Br)cc3)o2)CC1 — lower, -29.6%
- CCOC(=O)N1CCN(Cc2nc3ccc([N+](=O)[O-])cc3c(=O)n2-c2cccc(OC)c2)CC1 — lower, -29.6%
- Cc1ccc(NN=C2C(=O)OC(C)(C)OC2=O)c(C)c1 — lower, 1.15%
- CC(C)=C1SC(N2CCN(c3ccc(C)c(Cl)c3)CC2)=NC1=O — lower, -1.1%
- Cc1ccc(N2CCN(C3=NC(=O)/C(=C\c4cccs4)S3)CC2)cc1 — lower, -11.5%
- CCOC(=O)C(C)Sc1nnc(CSc2nc3nc(C)cc(C)n3n2)o1 (stereo not given) — lower, -6.12%
- C=CCNC(=O)COc1coc(CN2CCN(Cc3ccccc3)CC2)cc1=O — lower, 2.71%
- CNC(=S)NNC(=O)c1cccn(Cc2ccccc2)c1=O — lower, -4.14%
- NS(=O)(=O)c1ccc(N=Cc2ccc(Br)s2)cc1 — lower, -6.56%
- COc1cc(OC)cc(-c2c(C#Cc3ccsc3)c3cc(-c4ccc(SC)cc4)ccc3n2C)c1 — lower, -8.14%

With `CCOc1ccc(CN2CCNC(=O)C2CC(=O)NCCCC2CCCC2)cc1` (stereo not given) the Potency was 16.4 µM (active).
For `Cc1onc(-c2ccccc2)c1-c1nnc(COC(=O)c2ccc(N(C)C)cc2)o1`, the Potency was 20.6 µM (active).
With `Cc1onc(-c2ccccc2Cl)c1C(=O)OCc1nnc(-c2ccccc2)o1` the Potency was 18.4 µM (active).
In the case of `Cc1ccc(C)c(N2C(=O)N(Cc3c(F)cccc3Cl)c3ccccc3S2(=O)=O)c1`, the Potency is reported as 18.4 µM (active).
With `O=C(COc1ccc2c3c(c(=O)oc2c1)CCCC3)NCC(O)c1ccccc1` (stereo not given) the Potency was 20.6 µM (active).
With `O=c1c2ccccc2nnn1CSc1nc2sc3c(c2c(=O)n1CC1CCCO1)CCC3` (stereo not given) the Potency was 16.4 µM (active).
For `CC(C)=C1SC(N2CCN(c3cccc(C)c3)CC2)=NC1=O`, the Potency was 20.6 µM (active).
In the case of `C=CCNC(=S)/N=c1/ccccn1Cc1ccccc1`, the Potency is reported as 7.31 µM (active).
For `COc1cc(OC)cc(-c2c(-c3cccs3)c3cc(-c4ccc(OC)nc4)ccc3n2C)c1`, the Potency was 20.6 µM (active).
